Source: PubChem
PfHsp90 set2: reduces growth (ATP signal) of yeast expressing P. falciparum Hsp90; 310,000 tested, 0.32% active; inhibition, % at 9.4 µM; S. cerevisiae expressing PfHsp90, BacTiter-Glo ATP, 48 h; yeast lacking PDR1 and PDR3 efflux regulators; AID 504621;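 active means every replicate shows inhibition above about 80%, whatever the replicate mean, limit read from the data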;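 further: 0% = DMSO neutral controls and 100% = 20 µM radicicol positive controls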
tim10-1 inh: inhibits growth of tim10-1 mutant yeast; 330,000 tested, 2.2% active; inhibition, % at 20 µM; S. cerevisiae tim10-1 ts strain growth, BacTiter-Glo, 24 h;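 active means inhibition of at least 40%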;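 further: mutant grown at 25 °C; 0% = DMSO wells with yeast and 100% = wells holding no yeast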
tim23-1 inh: growth inhibitors of tim23-1 mutant yeast; 330,000 tested, 1.3% active; S. cerevisiae tim23-1 growth, BacTiter-Glo luminescence, 24 h; inhibition, % at 20 µM;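 active means growth inhibition of the mutant yeast at or above 50%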;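 further: temperature-sensitive mutant grown at 25 °C; plate controls were DMSO-treated mutant yeast for no effect and medium wells lacking yeast for full effect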
SKKanGAS inh: inhibitors of SKKanGAS S. pyogenes growth in kanamycin (SK-promoter or general growth effect) | BacTiter-Glo, 6 h | 300,000 tested, 1.3% active | inhibition, % at 7.5 µM;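 active means mean replicate score, as percent of positive control median, at least 50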;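 further: strain carries kanamycin resistance gene driven by streptokinase promoter and grows in 40 µg/ml kanamycin; loss of luminescence reflects streptokinase promoter inhibition or plain growth inhibition; 0% = median of DMSO wells and 100% = positive control at its reference dose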
TIM10 inh: TIM10 yeast growth inhibition. AID 463195. S. cerevisiae TIM10 strain growth, BacTiter-Glo luminescence, 24 h. inhibition, % at 10 µM. 330,000 tested, 1.4% active;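 active means inhibition of 40% or more at the single tested concentration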;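 further: wild-type TIM10 isogenic control strain grown at permissive 25 °C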
tim10-1 conf: confirmation of tim10-1 mutant yeast growth inhibitors; 7,400 tested, 56% active; S. cerevisiae tim10-1 ts strain growth, BacTiter-Glo, 24 h; shares compounds with tim10-1 inh; AID 463213; inhibition, % at 20 µM;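 active means inhibition of yeast growth at or above a set limit in either of two repeat tests at 20 µM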;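 further: tim10-1 mutant grown at permissive 25 °C to find synthetic lethal compounds; 0% = DMSO yeast wells and 100% = medium wells without yeast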
Active calls of the source: *; / = no result given. Shown are actives, neighbours in structure and some others; about 4.4% of the full set was active somewhere.

SMILES	PfHsp90 set2	tim10-1 inh	tim23-1 inh	SKKanGAS inh	TIM10 inh	tim10-1 conf
Fc1ccc(Cc2nnc(-c3cccs3)o2)cc1	7.3	1.6	3.9	0.4	4.6	/
O=C(Cc1ccc2c(c1)OCCO2)Nc1cc(C(F)(F)F)ccc1N1CCOCC1	-13.3	41.3*	42.4	/	14.3	27.7
CC(OC(=O)COc1ccc(Nc2ccccc2)cc1)C(=O)N(C)c1ccccc1 (stereo not drawn)	0.7	42.0*	30.7	-0.5	13.1	29.6*
CC(C)(C)NS(=O)(=O)c1ccc(Oc2ncc(C(F)(F)F)cc2Cl)cc1	-34.8	40.7*	33.6	3.6	30.2	38.2*
CCN(CC)C(=O)c1cccc(NC(=O)c2ccccc2OCc2c(C)noc2C)c1	-124.1	16.1	27.2	/	8.7	/
CC12CCC(C(=O)NCCCN3CCOCC3)(OC1=O)C2(C)C (stereo not drawn)	-40.3	3.6	2.8	3.7	-0.6	/
Cc1ccc(C)c(-c2nc3ccc(N)cc3[nH]2)c1	70.9	-7.1	0.3	11.4	20.8	/
COc1ccc(-n2c(C)cc(C(=O)COC(=O)Cn3cnc4ccccc43)c2C)cc1	-13.3	52.9*	35.0	6.2	27.6	27.5
COc1cc2c(cc1OC)[C@@H](NC(=O)COc1ccccc1)[C@H](OCc1ccccc1)C2	-5.8	10.1	40.0	/	0.3	/
CCCNC(=O)c1ccc(N2CCC3(CC2)CC(c2cccc(Br)c2)=NO3)c([N+](=O)[O-])c1	5.9	27.9	26.7	29.8	18.9	/
CCOC(=O)[C@@H]1[C@H]2COc3cc(OC)ccc3[C@@H]2N2C(=O)N(c3ccc(Cl)cc3)C(=O)[C@@]12C	11.6	19.7	25.9	3.5	9.7	/
CCCn1c(CC)nc([N+](=O)[O-])c1S(=O)(=O)c1ccccc1	16.3	54.2*	39.7	10.5	37.9	43.3*
COc1ccc(/C=C2\Sc3ccc(C(=O)NCCN4CCCCCC4)cc3N(C)C2=O)cc1	2.5	18.5	24.9	19.9	13.0	/
O/N=C/c1ccc(OCc2ccccc2F)c(Cl)c1	-20.7	40.6*	38.4	-12.9	3.7	10.8
Cc1cccc(N2CCN(C(=O)CN3C(=O)NC4(CCCCCC4)C3=O)CC2)c1C	-45.1	5.9	23.5	/	5.2	/
Cc1cccc(C)c1OC(=O)CCN1C(=O)C2C3C=CC(C4CC34)C2C1=O (stereo not drawn)	28.4	40.8*	26.5	-0.1	14.7	30.2
CCOc1cc(/C=N/O)cc(Br)c1OCc1ccc(Cl)cc1	-2.1	53.5*	-18.5	4.0	-10.7	26.9
COC(C(=O)N/N=C/c1ccc(OCC(=O)N2CCOCC2)cc1)c1ccccc1 (stereo not drawn)	-31.5	-10.3	1.9	1.5	9.8	/
CCOC(=O)c1oc2ccc(CNC3CCCCC3)c(Cl)c2c1C	-4.6	41.4*	19.8	4.4	19.0	18.5
O=C1N=c2ccccc2=C1c1c(O)n(-c2cccc(F)c2)[nH]c1=O	17.4	/	/	5.7	/	/
CCCc1cc(=O)oc2cc(OCC(=O)NCc3ccccn3)ccc12	13.8	1.2	11.8	1.6	12.4	/
O=S(=O)(c1ccc(-c2csc(-c3cccnc3)n2)cc1)N1CCCC1	-19.3	43.8*	31.0	11.2	27.5	38.5*
O=[N+]([O-])CC(c1ccccc1)P(=O)(c1ccccc1)c1ccccc1 (stereo not drawn)	-7.1	40.6*	28.3	5.8	0.4	14.5
O=C(c1cc(COc2cccc3cnccc23)on1)N1CCC(c2ccccc2Cl)C1 (stereo not drawn)	7.5	51.1*	32.2	16.9	12.3	2.9
CC(/C=C1\SC(=S)N(C(C(=O)O)C(C)C)C1=O)=C\c1ccccc1 (stereo not drawn)	6.9	12.1	23.3	15.8	2.8	/
SMILES	PfHsp90 set2	tim10-1 inh	tim23-1 inh	SKKanGAS inh	TIM10 inh	tim10-1 conf
O=[N+]([O-])c1cc(CN2CCN(c3cccc(C(F)(F)F)c3)CC2)c2cccnc2c1O	99.0*	47.7*	41.9	94.7*	20.3	8.9
COc1ccc(NC(=O)Cc2ccc(Cl)c(Cl)c2)cn1	-26.1	-10.7	22.6	-1.3	-6.3	/
O=C1C(NS(=O)(=O)c2ccc(Br)cc2)=C(N2CCCCC2)C(=O)c2ccccc21	3.3	49.8*	44.4	15.5	15.1	14.1
CCN(CC)c1ccc(C2Nc3cccc4cccc(c34)N2)c(O)c1	1.9	42.7*	29.0	/	18.9	27.2
COc1cccc(-c2csc(N3CCN(C(=S)Nc4ccccc4Cl)CC3)n2)c1	-30.8	43.7*	25.0	14.9	29.1	34.0*
Cc1ccc(-c2noc(CN(C(=O)C(c3ccccc3)c3ccccc3)C(C)C)n2)cc1	8.3	40.6*	15.9	1.3	17.2	25.1
O=C(c1cc(COc2ccc(F)c(F)c2)on1)N1CCN(C2CCCCC2)C(=O)C1	-23.3	40.4*	33.1	1.7	-17.6	-29.4
Cn1c(C(=O)NC2CCCCC2)cc2c(=O)n(C)c3ccccc3c21	0.2	20.3	21.7	-13.0	5.9	/
NC(=S)Nc1ccc(Cl)c(Cl)c1	18.5	11.1	7.5	-3.9	14.3	/
Oc1c(C(Nc2nc3ccccc3s2)c2ccco2)ccc2cccnc12 (stereo not drawn)	131.0*	43.1*	40.2	107.4*	14.7	6.8
COc1ccccc1C(=O)NNC(=O)c1csc(N2CCOCC2)n1	-1.2	6.9	11.2	-12.8	1.4	/
CN(CC(=O)Nc1sccc1C(N)=O)S(=O)(=O)c1ccc(Cl)cc1	-45.3	0.8	13.7	/	8.8	/
Cc1nc2ccc(NS(=O)(=O)c3cccc([N+](=O)[O-])c3)cc2s1	-1.9	12.6	9.7	/	4.6	/
CCOC(=O)c1ccc(NC(=O)Cn2ncc(Cl)c(Cl)c2=O)cc1	-14.7	40.3*	30.7	2.0	30.8	17.9
O=C(c1ccco1)N1CCN(C(=O)c2ccc(-c3cccc(C(F)(F)F)c3)o2)CC1	-22.5	0.2	23.3	3.1	-13.0	/
OCCCNc1c2ccccc2nc2ccccc12	5.1	-24.7	-7.1	4.0	-35.9	/
CCCc1ccc(OC(=O)c2cccs2)cc1	-7.4	13.9	19.8	-0.2	-2.0	/
O=C1/C(=C/c2ccccc2)CCc2ccc(Cl)nc21	9.4	/	/	/	/	/
CCCC(=O)N(CCN1CCOCC1)c1nc2c(OCC)cccc2s1	-18.8	15.2	14.4	-9.2	4.0	/
Cc1ccc(C(=O)N2CCC3(CC2)Oc2ccc(F)cc2C(=O)C32CC(c3cccnc3)=NO2)s1 (stereo not drawn)	-13.7	42.3*	-1.7	2.4	-8.1	25.1
Cc1cc(N2CCOCC2)nc2ccc(NC(=S)NCCC(C)C)cc12	16.1	43.7*	27.1	-0.8	12.4	28.5*
CC(=O)C(c1ccccc1)C(c1ccccc1)C(C)[N+](=O)[O-] (stereo not drawn)	-4.5	-11.3	-17.9	4.0	-5.4	/
CCCc1nn(C)c(C(=O)Nc2ccc(CC)cc2)c1Cl	9.7	42.6*	19.5	2.2	11.2	11.3
Cc1ccc(CN2CCSc3ccc(C(=O)NCC4CCCO4)cc32)cc1 (stereo not drawn)	-14.0	41.1*	44.4	0.4	21.3	16.5
S=C(Nc1ccc(Br)cc1)Nc1ccc2c(c1)OCCO2	4.5	44.9*	33.9	-2.2	14.6	3.4
O=C1C(c2ccc(F)cc2)N(Cc2ccc3c(c2)OCO3)C(=O)CN1C1CCCCC1 (stereo not drawn)	-14.8	40.4*	29.4	7.2	17.0	30.1
